Most compounds without a hit are left out; they make up all but 3.7% or so of the library.
ANO1 activ – activators or potentiators of mouse TMEM16A chloride channel. Q8BHY3. HEK293 TMEM16A/YFP-H148Q/I152L, iodide quench fluorescence; active compounds read low. B-score at 10 µM. 0.3% of 340,000 active. AID 623877;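 active = fluorescence-ratio B-score plate-corrected deviation score at least 3 library SD below zero, with starting fluorescence score within 5 deviations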;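 note: channel opened by trigger with iodide after compound preincubation; score built on the fluorescence ratio of max minus min over baseline; more negative score means more quench and so TMEM16A activation or potentiation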
Target sequence (Q8BHY3 whole entry, looked up): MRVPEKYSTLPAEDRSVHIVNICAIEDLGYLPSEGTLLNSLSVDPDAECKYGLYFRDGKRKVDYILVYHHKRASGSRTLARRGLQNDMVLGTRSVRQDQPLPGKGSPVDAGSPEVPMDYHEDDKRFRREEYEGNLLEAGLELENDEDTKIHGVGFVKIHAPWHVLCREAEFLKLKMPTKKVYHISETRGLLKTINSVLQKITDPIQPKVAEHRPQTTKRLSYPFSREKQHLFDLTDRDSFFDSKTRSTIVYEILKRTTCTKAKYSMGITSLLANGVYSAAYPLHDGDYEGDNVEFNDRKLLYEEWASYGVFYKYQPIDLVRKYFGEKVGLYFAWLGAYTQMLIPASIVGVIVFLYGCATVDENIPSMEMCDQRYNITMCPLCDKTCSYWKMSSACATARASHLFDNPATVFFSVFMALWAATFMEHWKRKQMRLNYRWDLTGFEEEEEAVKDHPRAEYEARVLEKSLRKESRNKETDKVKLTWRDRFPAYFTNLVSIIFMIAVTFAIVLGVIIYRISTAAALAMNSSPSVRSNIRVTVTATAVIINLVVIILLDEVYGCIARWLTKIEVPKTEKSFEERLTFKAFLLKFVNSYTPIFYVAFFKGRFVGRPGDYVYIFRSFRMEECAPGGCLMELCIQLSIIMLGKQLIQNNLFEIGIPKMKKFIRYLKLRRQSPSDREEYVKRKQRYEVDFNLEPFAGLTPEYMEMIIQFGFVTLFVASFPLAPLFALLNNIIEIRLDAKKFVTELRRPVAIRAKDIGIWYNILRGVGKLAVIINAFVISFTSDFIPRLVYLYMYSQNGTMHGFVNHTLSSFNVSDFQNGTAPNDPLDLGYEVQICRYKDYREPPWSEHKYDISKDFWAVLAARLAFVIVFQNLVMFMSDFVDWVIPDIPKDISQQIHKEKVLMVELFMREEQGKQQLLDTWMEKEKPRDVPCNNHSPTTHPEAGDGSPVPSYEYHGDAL
CHT inh – human CHT choline transport inhibition; CHT-expressing cells, membrane potential dye, choline response; active compounds read low; B-score at 10 µM; 0.86% of 310,000 active; AID 488975;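 active = B-score over 3 SD under the library average, and starting fluorescence ratio not unusually high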;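 note: choline stimulus applied at its EC90 after an EC20 pre-addition; B-score computed on integrated fluorescence ratio after choline addition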
ANO1 block – inhibitors of mouse TMEM16A calcium-activated chloride channel; HEK293 TMEM16A/YFP iodide influx fluorescence, ionomycin; normalized B-score (activity score, 25-100; higher = stronger inhibition) at 10 µM; 1.2% of 310,000 active; AID 588511;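 active = ratio plate-corrected score three or more library SD toward inhibition, starting fluorescence score within five deviations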;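 note: score derived from kinetic fluorescence span divided by baseline fluorescence per well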
Kir21 block – blocks the mouse Kir2.1 inward-rectifier potassium channel | P35561 | HEK293-Kir2.1, FluxOR thallium flux fluorescence; active compounds read low | B-score at 10 µM | 0.85% of 310,000 active | AID 1672;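 active = fluorescence ratio B-score at or below minus 3 SD of library scores, with starting-brightness B-score within 2 SD, cut at about -4.2 in these data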;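 note: channel flux triggered by added potassium and thallium sulfate stimulus; B-score of peak minus minimum fluorescence over baseline after thallium stimulus; more negative B-score means stronger Kir2.1 block with less thallium influx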
CHT PAM – human CHT allosteric activation; Q9GZV3; CHT-expressing cells, membrane potential dye, choline EC20; active compounds read high; LV-AA mutant CHT in HEK293 cells; B-score at 10 µM; 0.49% of 310,000 active;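 active = initial fluorescence not abnormally high and integrated response B-score, plate-corrected, over 3 SD above library mean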
GPR7 antagonist – blocks human GPR7 receptor signaling. AID 1861. P48145. inhibition, % at 4.4 µM. GPR7-expressing cells, fluorescence antagonist assay. 1.1% of 290,000 active; in the data active = inhibition above about 16%, passing the limit was not always enough;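 note: cells stimulated with the agonist NPW; 0% = agonist with vehicle and 100% = vehicle without agonist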
CHT act confirm – human CHT activation, confirmatory screen. 91% of 2,500 active. activation, % at 10 µM. shares compounds with CHT PAM. CHT-expressing cells, membrane potential dye fluorescence (FDSS); % of choline EC20–EC90 response window; HEK293 expressing CHT LV-AA mutant; choline added at its EC20;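 active = primary screen active, with duplicate mean activation above negative control mean plus 3 SD, cut at about 11% in these data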
HEK293 MP dye – activity in parental HEK293 cells lacking CHT. shares compounds with CHT PAM. membrane potential dye fluorescence (FDSS); measured after EC20 choline addition. ratio readout change at 10 µM, hits read low. 62% of 2,500 active;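 active = duplicate-averaged ratio beyond 3 SD from buffer wells, up or down, though filed actives are nearly all decreases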
Active calls of the source: *; i = inactive; / = not tested or not shown.

SMILES | ANO1 activ | CHT inh | ANO1 block | Kir21 block | CHT PAM | GPR7 antagonist | CHT act confirm | HEK293 MP dye
O=S(=O)(Cc1cc(Oc2ccccc2)nc(-c2ccccc2)n1)c1ccccc1 | i | i | i | 1.4 | i | -10 | / | /
COc1ccc(C(=O)c2coc3ccc(O)c(CN4CCOCC4)c23)cc1 | i | i | i | -4.7* | i | -12 | 18* | i
Cc1ccsc1/C=N/NC(=O)c1c[nH]c2ccccc12 | i | i | i | 2.2 | i | 2 | / | /
NC(=O)[C@@H]1CCCN1C(=O)c1ccc2nc(Cc3cccc(Cl)c3)oc2c1 | i | i | i | 1.7 | i | -8 | / | /
O=C(NCC(c1ccco1)N1CCc2ccccc2C1)c1ccc(Cl)cc1 (stereo unspecified) | i | i | i | -0.33 | i | / | 11* | i
CC(C)CN1CCN(Cc2cccn2-c2ccc(Cl)cn2)CC1CCO (stereo unspecified) | i | i | i | -1.3 | i | 15 | 54* | i
CCC(C)Sc1cc(-c2nc3ccc(C)cn3c2NCc2ccccc2)ccc1OC (stereo unspecified) | i | i | i | 0.57 | 7.7* | / | 22* | -25*
CCOC(=O)N1CCN(C(=O)CSc2nc(=O)n3ccc(C)cc3n2)CC1 | i | i | i | 0.3 | i | / | / | /
O=C(Nc1cccnc1)Nc1cccc([N+](=O)[O-])c1 | i | i | i | -0.11 | i | -10 | / | /
C=CC(=O)NC(NC(=O)C=C)c1ccccc1F | i | i | i | 0.8 | i | -4 | / | /
CCCCn1c(SCC(=O)Nc2ccccc2C(F)(F)F)nc2ccsc2c1=O | i | i | i | -1.1 | i | 13 | / | /
CCCCOC(=O)Nc1ccc(N2CCOCC2)cc1 | i | i | i | 0.12 | i | 0 | / | /
COc1ccc(C2c3cc(OC)c(OC)cc3CCN2C(=O)c2cccc([N+](=O)[O-])c2)cc1OC (stereo unspecified) | i | i | i | -0.26 | i | -6 | 29* | i
CC(C)c1onc(C(=O)Nc2sc3c(c2C#N)CCC3)c1[N+](=O)[O-] | i | i | i | 1.7 | i | -11 | / | /
O=C(Nc1nc2ccccc2n1CCOc1ccccc1)c1ccco1 | i | i | i | 0.11 | i | 10 | / | /
Cc1nc(C)c(-c2ccc(SCc3ccccc3F)nn2)s1 | i | i | i | 0.75 | i | 6 | / | /
Cc1cc(=O)oc2cc(OCCCC[n+]3ccccc3)ccc12 | i | i | i | 2.1 | i | -20 | 62* | -38*
CCN1CCN(CC(=O)c2c(C)n(C)c3ccc(OC)cc23)CC1 | i | i | i | / | i | -13 | 53* | -33*
Cc1ccc2nc(C)cc(Nc3ccc4c(c3)OCCO4)c2c1 | i | i | i | -3 | i | -3 | 21* | -44*
O=C(CCl)N1N=C(c2ccco2)CC1c1ccco1 (stereo unspecified) | i | i | i | 0.1 | i | -8 | / | /
Cc1c(C(=O)N/N=C/c2cccnc2)nnn1-c1nonc1N | i | i | i | -1.8 | i | 6 | 31* | -45*
O=C(COc1ccccc1)NCC(c1ccco1)N1CCN(c2ccc(F)cc2)CC1 (stereo unspecified) | i | i | i | 0.21 | i | / | 13* | i
NCc1cc2c3c(c1)CCCN3CCC2 | i | i | i | -0.17 | i | -13 | 13* | -100*
CCCCn1c(N)c(N(CCC(C)C)C(=O)C2CCCN(C(=O)c3ccc(Cl)cc3)C2)c(=O)[nH]c1=O (stereo unspecified) | i | i | i | 0.63 | 8.8* | / | 12* | i
CCN(CC)CCN(C(=O)c1ccc2c(c1)CCCC2)c1nc2c(C)cccc2s1 | i | i | i | -0.38 | i | -1 | / | /
SMILES | ANO1 activ | CHT inh | ANO1 block | Kir21 block | CHT PAM | GPR7 antagonist | CHT act confirm | HEK293 MP dye
C[n+]1ccccc1/C=C/c1ccc(F)c(F)c1 | i | i | i | -0.91 | 8.3* | -20 | 58* | -65*
CN(C)c1ccc2c3c(ccc(N(C)C)c13)C(=O)OC2 | i | i | i | 0.11 | 7.3* | -7 | 80* | -96*
O=c1cc(CSc2nc3ccccc3[nH]2)c2ccccc2[nH]1 | i | i | i | 0.89 | i | 0 | / | /
O=C(COC(=O)/C=C/c1ccc([N+](=O)[O-])cc1)NNC(=O)c1ccccc1 | i | / | / | / | / | / | / | /
O=C(COC(=O)c1cc([N+](=O)[O-])ccc1N1CCOCC1)NCc1ccc(F)cc1 | i | i | i | 0.5 | i | 9 | 56* | i
C#CC[N+]1(CC#Cc2ccc(C#CC[N+]3(CC#C)CCOCC3)cc2)CCOCC1 | i | i | i | 0 | i | -3 | 38* | -41*
O=C(C[n+]1ccc(Cc2ccccc2)cc1)Nc1ccccc1 | i | i | i | 0.55 | i | 0 | / | /
CC(=O)n1cc(N(C(=O)CCl)c2ccccc2)c2ccccc21 | i | i | i | -1.4 | i | -7 | / | /
CC(C)Cc1nc2ccccc2[nH]1 | i | i | i | -0.02 | i | -25 | / | /
CCC1=[N+](CC(=O)c2ccc(C)cc2)CCn2c(C)ccc21 | i | i | i | 1.9 | i | -4 | 32* | i
O=C(Cn1[nH]c(=O)c2ccccc2c1=O)NCCN1C(=O)S/C(=C\c2ccccc2)C1=O | i | / | / | / | / | / | / | /
CCn1cc(C(=O)OCC(=O)Nc2c(C)n(C)n(-c3ccccc3)c2=O)c(=O)c2ccc(C)nc21 | i | i | i | -0.64 | 11* | -8 | 78* | -72*
OC(CNCc1ccccc1F)(c1ccc(F)cc1)c1ccc(F)cc1 | i | i | i | -1.3 | i | 9 | / | /
Fc1ccc(N2CCN(Cc3cnc(N4CCOCC4)s3)CC2)cc1 | i | i | i | 1.9 | i | -1 | / | /
CCN(CC)CCNC(=O)C(=O)Nc1cc2c3c(c1)CCC(=O)N3CCC2 | i | i | i | -1.9 | i | 3 | / | /

Assay outcomes (PubChem BioAssay)
